About 7,500 (2.1%) of roughly 360,000 compounds were called active. Another 8% or so got no clear call; they are omitted. Calls come from the whole dose curve; as a rule, active = well fitted cell-killing curve with a large enough effect; inconclusive = small, poorly fitted or top-dose-only effect, or effect the other way, or another doubt; inactive = no such curve, though single readings can be large or run the other way. The full list was thinned out, with actives kept by preference.
Potency is the fitted concentration of half-maximal effect.

This experiment can be described thus: qHTS for induction of synthetic lethality in tumor cells producing 2HG: qHTS for the HT-1080-IDH1KD cell line.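 For activity, negative = toxicity: 0% = DMSO wells and -100% = cell-free medium wells.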 The conditions noted are these: HT-1080 IDH1 knockdown viability, ATP luminescence, 48 h; series mostly up to 46.1 µM; activity, negative = toxicity: at the top concentration. An outline of the steps: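 CellTiter-Glo luminescence after 48 h compound exposure at 37 degrees C of IDH1-knockdown HT-1080 cells in 5% FBS RPMI. %Activity scaled between DMSO wells and cell-free media wells, with curves fitted and assigned curve classes.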
Consider `COc1cccc(C(NC(C)=O)c2nc(-c3cnc4ccccc4c3)cs2)c1` (configuration not stated), for which the “activity, negative = toxicity” value is 3.84% (inactive).
`Cn1c(=O)[nH]c(=O)c2c1[nH]c(=S)n2Cc1ccccc1`: the “activity, negative = toxicity” value is 3.8% (inactive).
With `Cc1ccc(CCNC(=O)CN2C(=O)CSc3ccc(S(=O)(=O)N4CCOCC4)cc32)cc1`, the “activity, negative = toxicity” value was 0.335% (inactive).
Take `Cc1cccc(N(CC(=O)N2CCCC2)S(C)(=O)=O)c1C`: the “activity, negative = toxicity” value was 0.0682% (inactive).
Take `Cc1ccc2cccc([N+](=O)[O-])c2n1`: the “activity, negative = toxicity” value is 0.157% (inactive).
For the compound `Cc1ccc(S(=O)(=O)Nc2nc(C)cc(-n3nc(C)cc3C)n2)cc1`, the Potency was 15.8 µM (active).
Turning to `CCN(CC)c1ccc(NC(=O)c2ccc(Cl)nc2)cc1`, the Potency was 7.31 µM (active).
As for `COc1ccc(/C=N/Nc2cc(N3CCOCC3)nc(C)n2)c(OC)c1`, the “activity, negative = toxicity” value is -0.735% (inactive).
Regarding `Cc1cc2nc(-c3ccco3)c(Cc3cccc(F)c3)n2c(C)c1Br`, the Potency is 20.6 µM (active).
`COc1cccc(CNC(=O)Cc2csc(Nc3nc(=S)[nH]c4ccccc34)n2)c1`: the “activity, negative = toxicity” value is -11% (inactive).
On the same count and under the same terms, as for `Cc1ccc(C(=O)N/N=C/c2cccc3ccccc23)cn1`, the figure is 6.84% (inactive); as for `CC1(C2CC2)NC(=O)N(CC(=O)N2CCN(c3ccccc3F)CC2)C1=O` (configuration not stated), -2.54% (inactive); as for `COc1ccc(C(=O)N2CC3(C)CC2CC(C)(C)C3)cc1OC` (configuration not stated), -4.16% (inactive).
With `Cc1c(CN2CCC(CO)(CCOc3ccccc3)CC2)[nH]c2ccc(Cl)cc12`, the Potency is 23.1 µM (active).
On to `COc1ccc(N)cc1NC(=O)CN1CCOCC1`, for which the “activity, negative = toxicity” value was 1.47% (inactive).
For the compound `CCCCCCN1C[C@H](O)[C@@H](n2cc(C3CC3)nn2)C[C@@H]1c1ccc(Cl)cc1`, the “activity, negative = toxicity” value was 6.32% (inactive).
On the same count and under the same terms, as for `O=C(COC(=O)c1ccncc1)c1ccccc1`, the figure is 20.6% (inactive).
Take `Cc1onc(-c2ccccc2Cl)c1C(=O)OCC(=O)c1ccccc1`: the “activity, negative = toxicity” value was -18.5% (inactive).
On the same count and under the same terms, the figure for `O=C(Nc1ccccc1)c1ccccc1Br` is 10.7% (inactive); for `COc1ccc(OC)c(NC(=O)C2(C)CCN2C(=O)Cc2ccccc2)c1` (configuration not stated) it is 13.4% (inactive).
Take `Cc1cc(C)n2c(Nc3c(C)cccc3C)c(CCc3ccccc3)nc2n1`: the “activity, negative = toxicity” value is -3.88% (inactive).
Same read-out and setting: the figure for `COC(=O)C[C@@H]1C=C[C@@H](NC(=O)c2cccnc2)[C@@H](CO)O1` is 8.29% (inactive).
Turning to `O=C(Nc1cc(F)ccc1F)c1ccc2c(=O)n3c(nc2c1)CCC3`, the “activity, negative = toxicity” value is 12.3% (inactive).
Consider `Cc1cccc(-c2cnc(C(O)c3ccc4ccccc4c3)[nH]2)c1` (configuration not stated), for which the “activity, negative = toxicity” value is -20.1% (inactive).
In the case of `FC(F)(F)c1cccc(-c2nc3ccccc3n2C(c2ccccc2)c2nc3ccccc3[nH]2)c1` (configuration not stated), the “activity, negative = toxicity” value was -15.5% (inactive).
Regarding `COC(=O)c1cc(OC)ccc1-c1ccc(OC)cc1`, the activity, negative = toxicity was -0.423% [at 9.24 µM] (inactive).
`O=Nc1c(O)cc(O)c2ccccc12`: the “activity, negative = toxicity” value is 4.65% (inactive).
For the compound `CCc1nc2ccc(C(=O)N(C)Cc3ccco3)cn2c1N(C)C(=O)Cc1ccccc1`, the “activity, negative = toxicity” value was 0% (inactive).
`CC[C@@H]1Cc2cc(O)ccc2C2=C1c1ccc(O)cc1C[C@H]2CC`: the Potency was 14.6 µM (active).
As for `Cc1c(CCO)c(=O)n(-c2ccccc2)n1S(=O)(=O)c1ccc(F)cc1`, the “activity, negative = toxicity” value is -14.4% (inactive).
Consider `CC1CCN(C(=O)CSc2nnc(-c3ccco3)n2N)CC1`, for which the “activity, negative = toxicity” value was 9.04% (inactive).
With `O=C(NC1CCN(Cc2ccccc2)CC1)c1cc(Br)c(Br)[nH]1`, the “activity, negative = toxicity” value is -5.71% (inactive).
On the same count and under the same terms, as for `CCNC(=O)C1(C)CCCN(C(=O)c2c(C)noc2C)C1` (configuration not stated), the figure is 2.57% (inactive).
For `O=C(CSc1nnc(-c2ccccn2)n1-c1ccccc1)Nc1ccc2c(c1)OCO2`, the Potency is 23.1 µM (active).
With `COc1cccc(-c2cnc(C(O)c3ccccc3OC)[nH]2)c1` (configuration not stated), the “activity, negative = toxicity” value is 21% (inactive).
As to `COc1ccc(OC)c(Cc2cnc3nc(N)nc(N)c3c2C)c1`, the Potency was 0.0103 µM (active).
`O=C(/C(=C/c1cccc(Cl)c1)c1nc2ccccc2[nH]1)c1ccccc1`: the Potency was 3.26 µM (active).
Take `Cc1ccc(OCC(=O)NCCCNC(=O)c2cccnc2)cc1C`: the Potency was 18.4 µM (active).
Take `COc1ccc(S(=O)(=O)N(C)C)cc1NC(=O)COC(=O)c1n[nH]c2ccccc12`: the “activity, negative = toxicity” value was 0.573% (inactive).
For `COc1cc(F)ccc1-c1cc(C(=O)NCC2CCCCC2)[nH]n1`, the “activity, negative = toxicity” value is -0.877% (inactive).
With `O=C(NCc1ccco1)c1cccc(-c2ccc3nncn3c2)c1`, the “activity, negative = toxicity” value was 0.613% (inactive).
As to `COc1ccc(C(=O)Nc2ccccc2C(=O)N2CCN(c3ccccc3)CC2)cc1`, the “activity, negative = toxicity” value is 1.4% (inactive).
Consider `CC(=O)NC(c1ccccc1)c1nc(-c2cccc(C(C)C)c2)cs1` (configuration not stated), for which the “activity, negative = toxicity” value is -0.585% (inactive).
Turning to `O=C(Nc1ccon1)c1nc[nH]c1C(=O)NCc1ccccc1`, the Potency was 2.59 µM (active).
`O=C(NNC(=O)c1ccccc1O)c1ccccc1O`: the Potency is 9.2 µM (active).
On to `CCc1ccc(CNC(=O)C2CCN(c3nnc(C)c4c(C)n(-c5ccc(C)cc5)nc34)CC2)cc1`, for which the Potency is 14.6 µM (active).
Take `Cc1ccc(S(=O)(=O)N2CCOCC2)cc1NC(=O)c1ccncc1`: the “activity, negative = toxicity” value is -4.38% (inactive).
On to `CCC(CC)C(C(=O)NC1CCCC1)N1CCN(c2cc(C)nc3ccccc23)CC1` (configuration not stated), for which the “activity, negative = toxicity” value was -24.2% (inactive).
Still for that read-out and setting: as for `C[N+](C)(C)CCNC(=O)c1c[nH]c2ccccc12`, the figure is 7.44% (inactive); as for `CC1(C(=O)NCc2ccccc2)CN(S(C)(=O)=O)CC(=O)N1CC(F)(F)F` (configuration not stated), 19.5% (inactive); as for `O=C1C(Sc2cccc(F)c2)=C[C@@]2(O)CC[C@@H](O)[C@]1(Sc1cccc(F)c1)[C@H]2O`, -28.1% (inactive).
Same read-out and setting: the figure for `CSc1ncnc2c1ncn2CCCNCC1CCCCC1` is -6.56% (inactive).
For `CC(=O)Nc1cnc(-c2ccc(O)cc2C)cn1`, the “activity, negative = toxicity” value is -2.01% (inactive).
On to `O=C(NCc1ccc(F)cc1)c1cc(C2CCCCN2C(=O)c2cccs2)on1` (configuration not stated), for which the “activity, negative = toxicity” value was -16.4% (inactive).
`COc1cccc(/C=N/Nc2ncc(C(F)(F)F)cc2Cl)c1O`: the Potency was 9.2 µM (active).
Take `COc1ccc(-c2c(C)cc3oc(=O)cc(-c4ccccc4)c3c2C)cc1OC`: the “activity, negative = toxicity” value is 5.89% (inactive).
For the compound `N#C/C=C(/c1ccc(F)cc1)N1CCOCC1`, the “activity, negative = toxicity” value is 13% (inactive).
Still for that read-out and setting: as for `CC1(C)CC(=O)C=C(c2ccccc2CO)C1=O`, the figure is 13.4% (inactive).
`CNC(=O)c1ccc(CN(C)C(=O)c2cc(C3CC3)nc3c2cnn3C(C)C)cc1`: the “activity, negative = toxicity” value was -15.6% (inactive).
Still for that read-out and setting: the figure for `CC1C(=O)Nc2ccccc2N1C(=O)c1c(F)cccc1F` (configuration not stated) is -5.49% (inactive); for `COc1ccc(S(=O)(=O)NC(=O)C2(C)CCN2C(=O)COc2ccc(Cl)cc2)cc1` (configuration not stated) it is 0% (inactive).
For the compound `CC(C)(O)C#Cc1ccc(CN2CCC(CO)(CCc3ccccc3)CC2)cc1`, the “activity, negative = toxicity” value is -15% (inactive).
Regarding `CN(C)CCN1CCN(c2cc(-c3cccc(Cl)c3)nc3ccnn23)CC1`, the “activity, negative = toxicity” value was -16.7% (inactive).
Take `Cc1cc(C(=O)CCl)c(C)n1CC1COc2ccccc2O1` (configuration not stated): the Potency is 14.6 µM (active).
Regarding `Cc1nc(-c2ccc(Cl)cc2)sc1C(=O)CBr`, the “activity, negative = toxicity” value is -1.12% (inactive).
Still for that read-out and setting: as for `CSc1ccc(CNC(=O)C2(C)CCCN2C)cc1` (configuration not stated), the figure is -1.05% (inactive).
With `Oc1ccccc1C=NC1CCCCC1N=Cc1ccccc1O` (configuration not stated), the “activity, negative = toxicity” value was 2.75% (inactive).
